Of roughly 21,000 targets only a part is listed; those with the largest changes were picked by preference.
Compound: CC1Cc2ccccc2N1C(=O)C1CCCN(C1)C(=O)CCl (mixture of isomers) [TRIM25 ligand 11 (diastereomer mixture)]
Test: probe-labelled cysteine peptide fold change vs DMSO (competition) (log2 fold change); higher = less target engagement (more negative = stronger competition)
Conditions: THP-1, incubation time: 4 h
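Further: competitive chemoproteomic profiling in live THP-1 cells with an iodoacetamide desthiobiotin (IA-DTB) probe, comparing probe-labelled peptide intensities in compound-treated cells against DMSO-treated controls.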

Target: HGD_Q93099_180_MLVQPNEICVIQR (UniProt Q93099)
- probe-labelled cysteine peptide fold change (10 µM): 0.479
- probe-labelled cysteine peptide fold change (50 µM): 0.382

Target: GCLM_P48507_72_EFPDVLECTVSHAVEK (UniProt P48507)
UniProt P48507, sequence (P48507 whole entry, looked up): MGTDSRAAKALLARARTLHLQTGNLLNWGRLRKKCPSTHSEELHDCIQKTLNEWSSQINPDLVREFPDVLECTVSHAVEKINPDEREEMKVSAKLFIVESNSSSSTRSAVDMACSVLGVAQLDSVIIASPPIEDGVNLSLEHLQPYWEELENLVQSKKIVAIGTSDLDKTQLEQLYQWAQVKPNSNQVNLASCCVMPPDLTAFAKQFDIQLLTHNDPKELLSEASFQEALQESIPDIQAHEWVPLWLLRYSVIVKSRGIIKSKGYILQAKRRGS
- probe-labelled cysteine peptide fold change (10 µM): 0.0379
- probe-labelled cysteine peptide fold change (50 µM): 0.0286

Target: GSTCD_Q8NEC7_571_EHMILCR (UniProt Q8NEC7)
UniProt Q8NEC7, sequence (Q8NEC7 whole entry, looked up): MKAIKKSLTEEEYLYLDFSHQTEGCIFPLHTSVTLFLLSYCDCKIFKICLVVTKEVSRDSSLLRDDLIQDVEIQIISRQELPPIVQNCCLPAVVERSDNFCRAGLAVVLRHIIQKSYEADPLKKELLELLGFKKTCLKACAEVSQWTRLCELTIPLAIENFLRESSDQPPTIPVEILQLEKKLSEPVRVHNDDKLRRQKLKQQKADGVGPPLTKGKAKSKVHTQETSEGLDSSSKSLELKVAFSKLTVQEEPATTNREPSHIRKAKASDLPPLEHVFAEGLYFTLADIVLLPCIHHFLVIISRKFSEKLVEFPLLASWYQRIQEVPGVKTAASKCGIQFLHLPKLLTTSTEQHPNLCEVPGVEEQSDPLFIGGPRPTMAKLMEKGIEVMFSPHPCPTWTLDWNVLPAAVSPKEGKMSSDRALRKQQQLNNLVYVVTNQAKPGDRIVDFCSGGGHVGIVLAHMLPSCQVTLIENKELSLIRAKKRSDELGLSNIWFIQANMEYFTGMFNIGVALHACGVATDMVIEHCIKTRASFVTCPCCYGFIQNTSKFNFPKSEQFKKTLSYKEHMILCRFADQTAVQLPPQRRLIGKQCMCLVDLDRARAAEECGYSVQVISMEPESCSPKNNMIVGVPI
- probe-labelled cysteine peptide fold change (10 µM): 0.0436
- probe-labelled cysteine peptide fold change (50 µM): 0.126

Target: GAPDH_P04406_247_VPTANVSVVDLTCRLEK (UniProt P04406)
UniProt P04406, sequence (P04406 whole entry, looked up): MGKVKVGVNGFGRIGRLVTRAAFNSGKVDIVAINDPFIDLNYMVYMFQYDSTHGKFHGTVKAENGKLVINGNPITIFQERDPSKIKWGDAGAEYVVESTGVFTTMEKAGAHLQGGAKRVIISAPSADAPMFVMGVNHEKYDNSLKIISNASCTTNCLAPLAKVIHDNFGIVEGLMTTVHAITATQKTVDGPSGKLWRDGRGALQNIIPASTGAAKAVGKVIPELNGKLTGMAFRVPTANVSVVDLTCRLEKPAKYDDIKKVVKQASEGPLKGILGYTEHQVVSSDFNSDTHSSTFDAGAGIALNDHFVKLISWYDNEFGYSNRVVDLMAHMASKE
- probe-labelled cysteine peptide fold change (10 µM): -0.778
- probe-labelled cysteine peptide fold change (50 µM): -0.389

Target: HSPA14_Q0VDF9_394_ENLLVEDSLMIECSAR (UniProt Q0VDF9)
- probe-labelled cysteine peptide fold change (10 µM): -0.368
- probe-labelled cysteine peptide fold change (50 µM): -0.17

Target: H2AFY_O75367_276_FVIHCNSPVWGADKCEELLEK (UniProt O75367)
UniProt O75367, sequence (O75367 whole entry, looked up): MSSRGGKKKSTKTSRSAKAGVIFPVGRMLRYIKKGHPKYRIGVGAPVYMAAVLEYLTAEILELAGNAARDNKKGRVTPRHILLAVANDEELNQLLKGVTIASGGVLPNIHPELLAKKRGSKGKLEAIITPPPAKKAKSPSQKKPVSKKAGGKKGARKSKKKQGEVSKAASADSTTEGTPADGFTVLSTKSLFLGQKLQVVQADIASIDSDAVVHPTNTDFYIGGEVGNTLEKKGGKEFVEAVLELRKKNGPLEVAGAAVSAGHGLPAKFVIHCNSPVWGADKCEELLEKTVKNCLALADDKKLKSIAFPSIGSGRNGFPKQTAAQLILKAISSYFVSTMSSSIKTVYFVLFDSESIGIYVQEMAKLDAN
- probe-labelled cysteine peptide fold change (10 µM): -0.321
- probe-labelled cysteine peptide fold change (50 µM): -0.0894

Target: HMGCL_P35914_141_NINCSIEESFQR (UniProt P35914)
UniProt P35914, sequence (P35914 whole entry, looked up): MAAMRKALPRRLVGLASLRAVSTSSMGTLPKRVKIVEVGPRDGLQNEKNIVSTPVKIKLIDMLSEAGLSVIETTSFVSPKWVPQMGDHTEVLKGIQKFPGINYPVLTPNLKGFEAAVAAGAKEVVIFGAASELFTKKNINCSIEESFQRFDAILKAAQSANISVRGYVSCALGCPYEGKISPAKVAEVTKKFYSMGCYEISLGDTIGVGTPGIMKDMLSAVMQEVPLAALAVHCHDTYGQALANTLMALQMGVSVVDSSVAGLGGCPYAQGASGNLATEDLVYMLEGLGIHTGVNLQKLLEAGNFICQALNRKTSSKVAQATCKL
- probe-labelled cysteine peptide fold change (10 µM): 0.0699
- probe-labelled cysteine peptide fold change (50 µM): 0.161

Target: GPT2_Q8TD30_281_CIEDVIHFAWEEK (UniProt Q8TD30)
UniProt Q8TD30, sequence (Q8TD30 whole entry, looked up): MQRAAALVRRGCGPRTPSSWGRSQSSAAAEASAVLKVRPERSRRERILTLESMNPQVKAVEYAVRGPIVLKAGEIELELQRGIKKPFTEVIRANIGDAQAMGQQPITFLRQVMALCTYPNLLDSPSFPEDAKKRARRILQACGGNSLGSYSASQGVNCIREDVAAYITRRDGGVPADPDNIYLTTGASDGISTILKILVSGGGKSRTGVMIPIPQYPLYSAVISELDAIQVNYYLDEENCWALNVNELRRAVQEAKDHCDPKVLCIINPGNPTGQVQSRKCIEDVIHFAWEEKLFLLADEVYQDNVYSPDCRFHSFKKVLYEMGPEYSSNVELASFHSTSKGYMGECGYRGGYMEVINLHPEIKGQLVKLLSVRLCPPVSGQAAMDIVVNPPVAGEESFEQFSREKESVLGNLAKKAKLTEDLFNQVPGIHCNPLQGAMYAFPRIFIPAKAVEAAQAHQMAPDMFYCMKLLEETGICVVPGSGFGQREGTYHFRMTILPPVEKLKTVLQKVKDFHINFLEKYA
- probe-labelled cysteine peptide fold change (10 µM): 0.213
- probe-labelled cysteine peptide fold change (50 µM): 0.0432

Target: HSPA2_P54652_191_GCAGGEK (UniProt P54652)
- probe-labelled cysteine peptide fold change (10 µM): -0.0761
- probe-labelled cysteine peptide fold change (50 µM): -0.123

Target: HSPA4_P34932_213_NVVFVDMGHSAYQVSVCAFNR (UniProt P34932)
UniProt P34932, sequence (P34932 whole entry, looked up): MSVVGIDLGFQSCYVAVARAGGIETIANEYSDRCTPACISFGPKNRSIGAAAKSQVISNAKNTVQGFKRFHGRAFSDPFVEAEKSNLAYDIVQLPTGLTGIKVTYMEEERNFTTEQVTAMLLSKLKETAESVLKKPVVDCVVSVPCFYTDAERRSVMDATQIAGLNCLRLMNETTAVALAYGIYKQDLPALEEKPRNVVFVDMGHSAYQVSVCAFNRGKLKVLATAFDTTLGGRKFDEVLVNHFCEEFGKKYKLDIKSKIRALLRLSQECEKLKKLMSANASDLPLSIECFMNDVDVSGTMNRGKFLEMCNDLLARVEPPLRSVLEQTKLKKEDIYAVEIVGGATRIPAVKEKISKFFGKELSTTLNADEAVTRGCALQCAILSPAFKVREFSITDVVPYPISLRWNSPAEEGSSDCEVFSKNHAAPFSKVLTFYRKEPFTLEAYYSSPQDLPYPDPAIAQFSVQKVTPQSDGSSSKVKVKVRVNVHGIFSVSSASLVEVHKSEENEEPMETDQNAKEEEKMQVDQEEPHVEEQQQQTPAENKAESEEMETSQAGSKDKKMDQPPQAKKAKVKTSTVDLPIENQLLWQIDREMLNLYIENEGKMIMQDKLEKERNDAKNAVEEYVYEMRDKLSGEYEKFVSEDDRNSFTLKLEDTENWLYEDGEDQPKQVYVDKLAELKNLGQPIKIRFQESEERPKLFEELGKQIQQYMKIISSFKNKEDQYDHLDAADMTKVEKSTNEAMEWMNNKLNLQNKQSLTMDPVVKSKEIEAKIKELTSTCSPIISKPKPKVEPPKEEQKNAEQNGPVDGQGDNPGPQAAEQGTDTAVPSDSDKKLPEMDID
- probe-labelled cysteine peptide fold change (10 µM): 0.1
- probe-labelled cysteine peptide fold change (50 µM): 0.0909

Target: HNRNPAB_Q99729_224_KFHTVSGSKCEIK (UniProt Q99729)
UniProt Q99729, sequence (Q99729 whole entry): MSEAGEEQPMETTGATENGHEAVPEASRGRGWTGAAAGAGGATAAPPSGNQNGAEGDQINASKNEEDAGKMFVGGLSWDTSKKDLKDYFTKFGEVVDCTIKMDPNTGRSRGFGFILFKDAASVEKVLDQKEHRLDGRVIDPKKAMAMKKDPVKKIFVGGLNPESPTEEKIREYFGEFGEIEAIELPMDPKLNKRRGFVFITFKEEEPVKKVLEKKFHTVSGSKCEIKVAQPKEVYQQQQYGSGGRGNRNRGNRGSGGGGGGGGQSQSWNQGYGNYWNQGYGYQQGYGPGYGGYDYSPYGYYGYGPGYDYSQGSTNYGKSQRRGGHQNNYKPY
- probe-labelled cysteine peptide fold change (10 µM): -0.654
- probe-labelled cysteine peptide fold change (50 µM): -0.0882

Target: GTF2B_Q00403_37_AGDMICPECGLVVGDR (UniProt Q00403)
UniProt Q00403, sequence (Q00403 whole entry, looked up): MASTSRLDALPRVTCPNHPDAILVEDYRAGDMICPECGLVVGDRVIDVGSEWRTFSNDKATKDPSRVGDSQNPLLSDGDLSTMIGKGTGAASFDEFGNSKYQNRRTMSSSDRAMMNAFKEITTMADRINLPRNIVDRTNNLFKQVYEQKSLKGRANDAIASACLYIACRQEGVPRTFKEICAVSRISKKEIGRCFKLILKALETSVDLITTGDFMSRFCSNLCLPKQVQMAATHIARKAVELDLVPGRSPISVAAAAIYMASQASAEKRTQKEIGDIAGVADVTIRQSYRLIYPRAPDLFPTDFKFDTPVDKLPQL
- probe-labelled cysteine peptide fold change (10 µM): 0.000693
- probe-labelled cysteine peptide fold change (50 µM): 0.073

Target: GMPS_P49915_456_VICAEEPYICK (UniProt P49915)
- probe-labelled cysteine peptide fold change (10 µM): 0.0291
- probe-labelled cysteine peptide fold change (50 µM): 0.0222

Target: HAT1_O14929_168_ADMTCR (UniProt O14929)
UniProt O14929, sequence (O14929 whole entry, looked up): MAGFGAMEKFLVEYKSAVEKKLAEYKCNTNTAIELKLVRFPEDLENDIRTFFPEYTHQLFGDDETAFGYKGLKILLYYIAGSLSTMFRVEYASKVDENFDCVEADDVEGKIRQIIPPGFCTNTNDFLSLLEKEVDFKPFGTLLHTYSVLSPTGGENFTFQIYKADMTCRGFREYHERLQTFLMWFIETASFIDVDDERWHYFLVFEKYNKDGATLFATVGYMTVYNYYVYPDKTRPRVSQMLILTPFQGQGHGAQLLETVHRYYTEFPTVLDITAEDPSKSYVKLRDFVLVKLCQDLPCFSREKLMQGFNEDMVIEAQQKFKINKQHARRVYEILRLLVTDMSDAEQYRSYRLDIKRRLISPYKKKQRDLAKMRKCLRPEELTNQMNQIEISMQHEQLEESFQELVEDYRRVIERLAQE
- probe-labelled cysteine peptide fold change (10 µM): 0.0223
- probe-labelled cysteine peptide fold change (50 µM): 0.0285

Target: GSDMD_P57764_268_CLHNFLTDGVPAEGAFTEDFQGLRAEVETISK (UniProt P57764)
UniProt P57764, sequence (P57764 whole entry, looked up): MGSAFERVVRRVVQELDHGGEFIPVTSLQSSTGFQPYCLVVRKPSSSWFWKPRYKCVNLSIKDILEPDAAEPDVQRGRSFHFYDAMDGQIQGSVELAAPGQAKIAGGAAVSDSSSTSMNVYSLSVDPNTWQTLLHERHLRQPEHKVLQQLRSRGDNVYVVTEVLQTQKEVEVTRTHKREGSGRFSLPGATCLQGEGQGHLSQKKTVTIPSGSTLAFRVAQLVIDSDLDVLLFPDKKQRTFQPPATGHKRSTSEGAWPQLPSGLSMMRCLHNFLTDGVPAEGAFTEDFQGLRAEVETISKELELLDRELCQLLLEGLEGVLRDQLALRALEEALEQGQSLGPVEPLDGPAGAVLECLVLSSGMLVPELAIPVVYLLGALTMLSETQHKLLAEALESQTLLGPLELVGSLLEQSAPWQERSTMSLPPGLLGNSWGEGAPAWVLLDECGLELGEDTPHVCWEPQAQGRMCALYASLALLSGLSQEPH
- probe-labelled cysteine peptide fold change (10 µM): 0.377
- probe-labelled cysteine peptide fold change (50 µM): 0.487
